Laboratory results published in PubChem BioAssay (EPA / NIEHS).
A structure can be active in one record and inactive in another. The source made the active and inactive calls. How the source made its calls: active means hit-call score of the fitted dose curve at least 0.9, where 1 is the maximum; inactive means score below 0.9.

Experiment: CCTE_Shafer_MEA_dev_network_spike_duration_std: CCTE's Neural Network Formation Assay for Standard Deviation of Network Spike Duration, Shafer Lab (AID 2284052);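 further: hits are decreases in network spike duration SD versus DMSO vehicle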
Procedure: CCTE_Shafer_MEA_dev assay is conducted using Axion Biosystems 48 well microelectrode array (MEA) plates and Maestro recording system. Each well of the MEA plate contains a grid of 16 microelectrodes embedded in the culture surface. Electrically active cells, such as neurons, can be cultured over the electrodes, and electrical activity in these cells can be recorded extracellularly. The spontaneous firing of neurons is captured from each electrode on a microsecond timescale providing both temporally and spatially precise data. […] The CCTE_Shafer_MEA_dev assay uses primary cultures of rat cortical neurons. Recordings are made on days post-plating 5, 7, 9 and 12. As these cultures mature over time, neural networks develop functional activity and form cohesive networks in which electrical activity can be highly coordinated. CCTE_Shafer_MEA_dev_network_spike_duration_std is 1 of 19 assay components of the CCTE_Shafer_MEA_dev assay. It measures the standard deviation of the duration of network spikes (temporally-clustered groups of action potential firing across multiple electrodes) during a recording in a microelectrode array (MEA) using Axion Biosystems Maestro 768 channel amplifier with the AxIS adaptive spike detector. To collapse across multiple recordings made on days post-plating 5, 7, 9 and 12, the trapezoidal area-under-the-curve of the component is calculated.Data from the assay component CCTE_Shafer_MEA_dev_network_spike_duration_std was analyzed into 1 assay endpoint. This assay endpoint, CCTE_Shafer_MEA_dev_network_spike_duration_std, was analyzed in the negative analysis fitting direction relative to DMSO as the negative control and baseline of activity. Using a type of functional reporter, gain or loss-of-signal activity can be used to understand electrical activity.
On the day prior to culture, each well was coated thoroughly with 150 uL of 0.05% polyethyleneimine (PEI, Sigma Cat P3143) in 50 mM HEPES (Sigma Cat H7523) at a pH of 8. The plate was incubated at 37C for one hour. PEI was rinsed out with 500 uL of sterile water three times. Plates were stored at 4C until the day of culture. This culture was plated at a seeding density of 1.5 x 10^5 cells/well on a 48-well MEA plate, prepared as described above. Cells were administered via a 25 uL media/laminin ([…]; Sigma Cat L2020-1MG) drop directly onto the microelectrode array, as adding the cells with the laminin results in better attachment than pre-coating with laminin. After 2 hours, an additional 475 uL of cortical media was added and the cells returned to the incubator. Exposure starts at day 0 of plating and is continued over twelve days of network development until the experiment is terminated. Cells are fed with fresh medium on DIV 5 and 9, following the recordings on those days. The entire volume of media in the well is exchanged and any vehicle or compound treatment is renewed. Complete details are found in OP-NHEERL/ISTD/SBB/TJS/2015-03-r0 (available on request, email shafer.tim@epa.gov). Measurement of the electrical activity is non-invasive, and recordings can be made from the same plate over multiple different days of the culture. In cortical neurons, this allows for the measurement of extracellular action potentials over the period during which networks form in the MEA plate.

Structure (SMILES)	outcome	AC50
Cc1cc(=O)[nH]c(=S)[nH]1	inactive	
C=CCc1ccc(O)c(OC)c1	inactive	
FC(F)(F)C(F)(F)C(F)(F)C(F)(F)C(F)(F)C(F)(F)CCI	inactive	
C[Si]1(C)O[Si](C)(C)O[Si](C)(C)O[Si](C)(C)O1	inactive	
CCCc1cc(=O)[nH]c(=S)[nH]1	inactive	
CC(=O)Oc1ccccc1C(=O)O	inactive	0.0101 µM (active)
OC[C@@H](O)[C@@H](O)[C@H](O)[C@H](O)CO	inactive	
CC(C)c1ccc(C(=O)N=C(N)N)cc1S(C)(=O)=O	inactive	
O=c1[nH]cc(F)c(=O)[nH]1		2.01 µM (active)
